Assay outcomes deposited in PubChem BioAssay by National Center for Advancing Translational Sciences (NCATS).
This excerpt belongs to a sample that is enriched for hits.
TSHR antagonist = human thyrotropin receptor antagonism. 330,000 compounds, 0.2% hits. activity change, negative = inhibition, % at 11.5 µM. TSHR-expressing cells, TSH-stimulated cAMP HTRF, 2 h; active compounds read low;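 active = activity change below a set negative limit, meaning inhibition stronger than a set level, cut at about -70% in these data; inconclusive = activity change between two set negative limits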
Target sequence (P16473 whole entry, looked up): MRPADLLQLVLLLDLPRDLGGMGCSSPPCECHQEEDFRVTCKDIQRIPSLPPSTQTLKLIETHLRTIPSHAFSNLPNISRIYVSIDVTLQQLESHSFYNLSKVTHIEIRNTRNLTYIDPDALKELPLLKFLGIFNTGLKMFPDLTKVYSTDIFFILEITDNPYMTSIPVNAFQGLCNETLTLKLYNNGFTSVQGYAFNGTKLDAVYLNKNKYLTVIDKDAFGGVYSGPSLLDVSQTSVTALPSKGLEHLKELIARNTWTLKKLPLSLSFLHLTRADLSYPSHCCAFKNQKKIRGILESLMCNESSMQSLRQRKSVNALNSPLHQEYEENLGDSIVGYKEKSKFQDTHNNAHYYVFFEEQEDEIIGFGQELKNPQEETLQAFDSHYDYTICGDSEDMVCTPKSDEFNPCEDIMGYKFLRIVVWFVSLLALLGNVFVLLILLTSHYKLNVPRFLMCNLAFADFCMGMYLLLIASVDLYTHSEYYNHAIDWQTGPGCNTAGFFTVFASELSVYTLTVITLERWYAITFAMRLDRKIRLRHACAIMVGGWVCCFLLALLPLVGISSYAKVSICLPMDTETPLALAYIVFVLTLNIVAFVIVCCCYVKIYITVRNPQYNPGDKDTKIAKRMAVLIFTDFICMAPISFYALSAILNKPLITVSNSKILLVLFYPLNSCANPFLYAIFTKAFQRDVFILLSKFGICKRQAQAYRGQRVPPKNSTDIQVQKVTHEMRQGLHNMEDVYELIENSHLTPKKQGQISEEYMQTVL
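Read-out is FRET at 665 nm (cryptate excitation 337 nm) from a cryptate-tagged anti-cAMP antibody, competed by cell cAMP against cAMP-d2. Compounds are tested on freshly harvested TSHR cells challenged with 4nM TSH (EC80) for 2 hours at 37 deg C.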
RXFP1 agonist = agonists of human relaxin receptor RXFP1. 370,000 compounds, 0.3% hits. Q9HBX9. HEK293T-RXFP1 cAMP TR-FRET, 30 min; response scale: percent of porcine relaxin response, buffer zero. AID 2676. Potency, µM (doses to about 57.5 µM), hits mostly activators; also: nearly all actives have a fitted effect of over 60% in size
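HEK293 cells stably expressing RXFP1, treated 30 min at 37C with compounds plus PDE4 inhibitor Ro 20174; cAMP measured by HTRF TR-FRET. Normalized to buffer and 29 nM porcine relaxin; EC50 by Hill fit.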
NPSR antag = blocks cAMP signaling of the human neuropeptide S receptor | CHO-NPSR cells, cAMP TR-FRET, antagonist mode | Potency, µM (titrated, usually from 38.3 µM), most hits filed as inhibitors | 220,000 compounds, 1% hits; also: nearly all actives have a fitted effect of over 50% in size
PTHR1 agonist = activates the human parathyroid hormone receptor PTHR1 | HEK293 GP2 PTHR1 cells, GloSensor cAMP luminescence, 1 h | Potency, µM (titrated, usually from 115 µM), usual class: activators | 410,000 compounds, 0.075% hits | AID 743266; also: nearly all actives have a fitted effect of over 55% in size
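HEK-293-derived GP2 cells expressing PTHR1 and a GloSensor cAMP reporter, 3,000/well, plated overnight, given luciferin plus IBMX (each 0.5 mM as added) for 1 h at 37 °C, then compound for 1 h at 37 °C. Luminescence was read after 15 min at room temperature.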
RXFP1 antagonist = blocks the human relaxin receptor RXFP1. HEK293-RXFP1, relaxin-stimulated cAMP HTRF, 30 min; active compounds read low. 350,000 compounds, 0.59% hits. activity change, negative = inhibition, % at 57.5 µM. Q9HBX9. AID 1259400;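 active = activity change of -60% or lower, but not beyond a set lower limit; inconclusive = change between -60% and -40%, or beyond the set limit; inactive = change above -40%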
TCR activator = T cell receptor activation; primary human leukocytes, anti-CD3, IL-2 HTRF, 48 h; Potency, µM (titrated, usually from 9.22 µM), usual class: activators; 330,000 tested, under 10 active
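Activity was scored as IL-2 release from primary human leukocytes given only a TCR signal (a-CD3 beads) plus compound for 48 hr. Detection used a two-antibody HTRF format read at 665nm.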
Numbers stand for hits; n = inactive; u = inconclusive; x = no result shown; ! = a repeat was not active. Unless noted, calls follow the shape of the dose curve; as a rule, active = well fitted curve in the direction sought with a large enough effect; inconclusive = small, poorly fitted or top-dose-only effect, or another doubt; inactive = no such curve, though single readings can be large; an effect the other way counts as inactive or inconclusive.

SMILES	TSHR antagonist	RXFP1 agonist	NPSR antag	PTHR1 agonist	RXFP1 antagonist	TCR activator
CN(C)c1ccc(NC(=S)c2ccc3ccccc3n2)cc1	-91	n	x	n	n	n
COc1ccc(/C(C)=N/NC(=S)NCCc2ccccc2)c(O)c1	n	n	x	n	-62	n
COc1ccc(C(=O)Oc2c(CN3CCOCC3)cc(Cl)c3cccnc23)cc1	n	n	n	n	n	n
CCOC(=O)Cn1c(=O)oc2cc(S(=O)(=O)N3CCN(c4ccccc4OC)CC3)ccc21	x	n	x	n	-65	x
Cc1c(C(=O)NNc2cc(=O)n(C)c(=O)n2C)cccc1[N+](=O)[O-]	n	14µM	n	n	n	n
CCCCCCOc1ccc(-c2nc3ccc(Br)cc3c(=O)o2)cc1	x	n	x	n	n	x
Cc1cccc2sc(N(CCCN(C)C)C(=O)CN3C(=O)c4ccccc4C3=O)nc12	n	n	n	n	n	n
COc1ccc(C2=NN(C(=O)c3cccs3)C(c3ccccc3O)C2)cc1 (centres undefined)	n	n	10µM	n	n	n
Cc1ccc(C(=O)/C=C/C(=O)c2ccc(C)cc2)cc1	n	n	u	n	-66.5	n
N#CCc1ccc(NC(=O)/C=C/c2ccc([N+](=O)[O-])o2)cc1	n	n	6.3µM	n	n	n
O=C1C=CC(=O)C(C2=C3C(=O)N(CCc4ccccc4)CC(=O)N3CCC2)=C1	n	n	10µM	n	n	n
CC(C)N1C(=O)/C(=C/c2nc3ccccc3c(=O)n2-c2ccccc2)c2ccccc21	n	n	10µM	n	x	n
CC(=O)Oc1ccc(C2(c3ccc(OC(C)=O)cc3)Oc3ccccc3NC2=O)cc1	x	x	x	x	n	x
c1ccc2c(c1)OC(CCCN1CCCCC1)c1ccccc1S2 (centres undefined)	n	n	u	n	u	n
CCCCC#Cc1nc(NC)c2ncn([C@@H]3O[C@H](CO)[C@@H](O)[C@H]3O)c2n1	n	x	x	x	x	x
COc1ccc(-c2cc(-c3cc(C)ccc3O)[nH]n2)cc1	n	n	n	n	-99.7	n
CCCCN(C(=O)CSc1nnc(-c2ccccc2)o1)c1c(N)n(CCC)c(=O)[nH]c1=O	n	n	x	n	n	n
O=C1Nc2ccc(Br)cc2/C1=C/C(=O)c1ccccc1	x	x	x	n	-82.5	n
COc1ccc(/C=C2\SC(=O)N(CCC(=O)Nc3ccc(S(=O)(=O)Nc4nccs4)cc3)C2=O)cc1	n	n	n	n	n	n
CCOC(=O)c1sc(NC(=O)Cc2ccc(C)cc2)nc1C	n	n	n	n	n	n
O=C(O)COc1ccccc1/C=C1\C(=O)Nc2ccc(Br)cc21	n	n	x	n	n	n
COc1ccc(CNC(=O)c2cccc(-n3cnc4cccnc43)c2C)cc1	x	n	x	n	n	x
CN(C)S(=O)(=O)c1ccc2c(c1)N(CC(=O)Nc1ccc(F)cc1)C(=O)CS2	x	n	x	n	x	x
Cc1ccc(NC(=S)NCc2cccn2C)cc1	n	n	n	3.5µM	n	n
COc1ccccc1NC(=O)CN1CCCN(S(=O)(=O)c2ccc(Br)cc2)CC1	x	n	x	n	n	x
SMILES	TSHR antagonist	RXFP1 agonist	NPSR antag	PTHR1 agonist	RXFP1 antagonist	TCR activator
Cc1ccc(C)c(NC(=S)c2ccc3ccccc3n2)c1	n	n	n	n	n	n
O=C1/C(=C\c2ccccn2)SC(=S)N1c1ccc(S(=O)(=O)Nc2nccs2)cc1	n	n	n	n	-80.7	n
COc1cccc2cc(C(=O)C3=C(O)C(=O)N(Cc4ccco4)C3c3cccnc3)oc12 (centres undefined)	n	25µM	7.9µM	n	n	n
O=C(N/N=C/c1ccco1)c1cc(-c2cccc3ccccc23)n[nH]1	n	n	n	n	n	n
CN(C)CCOCCOc1ccc(Cl)cc1C(C)(C)C	n	n	n	u	u	n
O=C1/C(=C/c2ccccn2)SC(=S)N1c1ccc(O)cc1	n	n	n	n	n	n
Cc1ccc(C(=O)Nc2cccc(O)c2)cc1S(=O)(=O)N1CCCCCC1	n	n	x	n	-83!	n
COc1cc(C(=O)Oc2c(CN3CCOCC3)cc(Cl)c3cccnc23)cc(OC)c1OC	n	n	n	n	x	n
Cn1c(=O)c2[nH]c(SCCN3CCOCC3)nc2n(C)c1=S	x	x	x	n	-72.4	n
CCN(CC)c1ccc2nc3ccc(N)cc3[n+](-c3ccccc3)c2c1	n	n	x	n	u	n
O=C1CSc2ccc(C(=O)N3CCCCC3)cc2N1	x	x	x	n	n	x
CCOC(=O)Cn1c(=O)n(CC2CCCO2)c2nc(-c3ccc(OCC)cc3)nc(C(N)=O)c21 (centres undefined)	x	n	x	n	x	x
O=C(CCCn1c(=S)[nH]c2ccsc2c1=O)NCc1ccco1	n	n	u	n	-78.1	x
N#Cc1c(Sc2ncc(C(F)(F)F)cc2Cl)nsc1C/C=N\OCc1ccccc1Br	n	n	10µM	n	n	n
O=C(NCc1cccnc1)/C(=C/c1ccc(-c2ccc(Cl)cc2)o1)S(=O)(=O)c1ccccc1	n	n	10µM	n	n	n
Cc1cc2nc(-c3ccc(NC(=O)c4ccccc4F)cc3)oc2cc1C	x	n	x	u	n	x
CC(=O)c1sc(NC(=O)C(C)C)nc1C	n	8.91µM	n	n	n	n
O=C(c1cccs1)N1CCCc2cc(NS(=O)(=O)c3cc(F)ccc3F)ccc21	x	n	x	n	n	x
COc1ccc2cc(/C=C3\SC(=S)NC3=O)c(N3CCOCC3)nc2c1	-80	n	n	n	n	n
Cc1nn(-c2ccc(N3CCOCC3)nn2)c(C)c1CCC(=O)NCc1ccccc1F	-105.0	n	x	n	n	n
Cc1ccc(/C=C(\C#N)C(=O)Nc2ccc(Br)cc2)o1	x	u	x	n	n	x
COc1ccc(OCC(O)CNC(C)c2ccccc2)cc1 (centres undefined)	n	n	x	n	n	n
O=C(Oc1c(CN2CCOCC2)cc(Cl)c2cccnc12)c1ccc(F)cc1	n	n	5µM	n	n	n
CN(Cc1ccccc1)C(=O)c1cc(-c2cccc(Cl)c2)on1	x	n	x	n	n	x
CCc1cccc(NC(=O)CN(C)S(=O)(=O)c2ccc3c(c2)CCCN3C(C)=O)c1	x	n	x	n	n	x
CCC1CN(C(=O)N2CCC(C(=O)NCCC3=CCCCC3)CC2)c2ccccc2O1 (centres undefined)	x	n	x	n	n	x
O=C(NNC(=O)c1ccc2c(c1)OCO2)NC12CC3CC(CC(C3)C1)C2	n	n	n	n	n	n
CC(Sc1cccc2cccc(C(=O)O)c12)C(=O)O (centres undefined)	n	n	n	n	n	n
COc1ccc(CCN2C(=S)N(C)C(=O)C2CC(=O)Nc2ccc(OC)cc2)cc1 (centres undefined)	n	n	n	n	-63	n
